# Data: article PMC12431657, “Discovery and mechanistic insights of dibenzoylmethane as a broad spectrum inhibitor of coronavirus” (PLOS Pathogens, 2025)
# Structures can show the parent of a compound that is named as a salt. Where two headings read alike, the source gives them in different places. Hit rate of the full screen: of about 3,300 compounds, about 95 (3%) showed an effect of 50% or more. Shown is part of a subset that was picked to be rich in strong results.
# Test system: HCoV-229E
# Set-up: species or system Huh-7; HTS, protection from HCoV-229E induced cell death, luminescent cell viability (CellCounting-Lite 2.0), inhibition rate
# Conditions: 24 h post infection, 1 h compound pre-incubation, 10 µM, inhibitor
SMILES,"229E Inhibition rate (229E Inhibition rate, 24 h) [%]",229E Inhibition rate [%]
COc1ccc(C2COc3cc(O[C@@H]4O[C@H](CO)[C@@H](O)[C@H](O)[C@H]4O)ccc3C2)c(O)c1OC (stereo partly shown) [Isomucronulatol 7-O-glucoside],–,13
C=C1C[C@@]23CC[C@H]4[C@@](C)(CCC[C@@]4(C)C(=O)O)[C@@H]2CC[C@@H]1C3 [Kaurenoic acid],–,8.8
C/C=C1\C(=O)C[C@H]2[C@@H]3CCC4=CC(=O)CC[C@]4(C)[C@H]3CC[C@]12C [(Z)-Guggulsterone],6.7,–
CC1(C)CC[C@]2(C(=O)O[C@@H]3O[C@H](CO[C@@H]4O[C@H](CO)[C@@H](O)[C@H](O)[C@H]4O)[C@@H](O)[C@H](O)[C@H]3O)CC[C@]3(C)C(=CC[C@@H]4[C@@]5(C)CC[C@H](O[C@@H]6OC[C@H](O)[C@H](O)[C@H]6O)[C@@](C)(CO)[C@@H]5CC[C@]43C)[C@@H]2C1 [Asperosaponin VI],–,56.6
CC(C)(O)CCc1c(O)cc(O)c2c(=O)c(O)c(-c3ccc(O)cc3)oc12 [Noricaritin],–,14.9
CCC/C=C1\OC(=O)C2=C1CC[C@H]1[C@H]3C=C4C(=O)O/C(=C\CCC)[C@@]4(CC3)[C@@H]21 [Levistolide A],–,60.4
O=C(/C=C/c1ccc(O)c(O)c1/C=C/c1ccc(O)c(O)c1)O[C@H](Cc1ccc(O)c(O)c1)C(=O)O [Salvianolic acid A],–,17.8
C[C@H]1CC[C@@]2(OC1)O[C@H]1C[C@H]3[C@@H]4CC=C5C[C@@H](O[C@@H]6O[C@H](CO)[C@@H](O)[C@H](O[C@@H]7OC[C@@H](O)[C@H](O)[C@H]7O)[C@H]6O[C@@H]6O[C@@H](C)[C@H](O)[C@@H](O)[C@H]6O)CC[C@]5(C)[C@H]4CC[C@]3(C)[C@H]1[C@@H]2C [Liriope muscari baily saponins C],–,31
O=C(OCc1ccccc1)c1ccccc1 [Benzyl benzoate],–,12.5
CC/C=C/CC1C(=O)CCC1CC(=O)OC (stereo not shown) [Methyl 2-(3-oxo-2-(pent-2-en-1-yl)cyclopentyl)acetate],–,22
N[C@@H](Cc1ccc(O)c([N+](=O)[O-])c1)C(=O)O [3-Nitro-L-tyrosine],–,8
CCCCCCCCCCC(=O)OC [Methyl undecanoate],–,56.2
COc1cc(C(C)=O)ccc1O [Apocynin],–,5.3
C=C(C)[C@H](CC=C(C)C)Cc1c(O)cc(O)c2c1O[C@H](c1ccccc1O)CC2=O [Kushenol A],–,10.8
CC1(C)Oc2cc3oc(-c4cc(O)cc(O[C@@H]5OC[C@@H](O)[C@H](O)[C@H]5O)c4)cc3cc2CC1O (stereo partly shown) [Mulberroside C],–,0
c1cc2c(cc1[C@H]1OC[C@H]3[C@@H]1CO[C@@H]3c1ccc3c(c1)OCO3)OCO2 [Sesamin],–,15.4
COc1ccc(-c2oc3c(CC=C(C)C)c(O)cc(O)c3c(=O)c2O)cc1 [Icaritin],–,8.6
CC(=O)OC/C1=C\[C@H]2[C@@H](OC(=O)/C=C/c3ccccc3)[C@@H](C)C[C@]2(OC(C)=O)C(=O)/C(C)=C/[C@@H]2[C@H](CC1)C2(C)C [Euphorbia factor L7a],–,90.9
CSCCC(NC(C)=O)C(=O)O (racemic) [N-Acetyl-DL-methionine],–,32.7

SMILES,"229E Inhibition rate (229E Inhibition rate, 24 h) [%]",229E Inhibition rate [%]
COc1ccc(-c2oc3c(CCC(C)(C)O)c(O)cc(O)c3c(=O)c2O)cc1 [Wushanicaritin],–,51.4
C=C[C@](C)(O)CC[C@@H]1[C@@]2(C)CCCC(C)(C)[C@@H]2CC[C@@]1(C)O [Sclareol],–,19.3
O=C(O)CCCC(O)C(=O)O (stereo not drawn) [2-Hydroxyadipic acid],–,14.9
O=c1ccc2cc(O)ccc2o1 [6-Hydroxycoumarin],–,10.6
C[C@@H]1CC[C@]2(C(=O)O[C@@H]3O[C@H](CO)[C@@H](O)[C@H](O)[C@H]3O)CC[C@]3(C)C(=CC[C@@H]4[C@@]5(C)CC[C@H](O)[C@@](C)(CO)[C@@H]5CC[C@]43C)[C@@H]2[C@]1(C)O [Pedunculoside],–,10.8
C=C1C(=O)[C@@]23[C@@H]4OC5O[C@@]2(O)[C@@H](O)[C@@H]2C(C)(C)CC[C@@H](O)[C@]52[C@@H]3CC[C@@H]14 [ponicidin],–,95.6
C[C@@H]1O[C@@H](O[C@H]2[C@H](Oc3cc(O)c4c(=O)cc(-c5ccc(O)cc5)oc4c3)O[C@H](CO[C@@H]3O[C@H](CO)[C@@H](O)[C@H](O)[C@H]3O)[C@@H](O)[C@@H]2O)[C@H](O)[C@H](O)[C@H]1O [Apigenin-7-O-(2G-rhamnosyl)gentiobioside],–,22.2
COc1cc(/C=C/C=O)ccc1O [Coniferaldehyde],–,38.5
CC1(C)C=Cc2c(ccc3c2OC[C@@H](c2ccc(O)cc2O)C3)O1 [Glabridin],–,54.3
CC[C@@]1([C@H]2O[C@H]([C@H]3O[C@@](O)(CO)[C@H](C)C[C@@H]3C)C[C@H]2C)CC[C@H]([C@@]2(C)CC[C@]3(C[C@H](O)[C@@H](C)[C@@H]([C@H](C)[C@H](OC)[C@@H](C)C(=O)O)O3)O2)O1 [Monensin sodium salt],–,24.5
COc1cc(-c2coc3cc(O)c(OC)c(O)c3c2=O)cc(O)c1OC [Irigenin],–,11.4
Cc1cc(O)cc2c1O[C@](C)(CCC[C@H](C)CCC[C@H](C)CCCC(C)C)CC2 [Delta-Tocopherol],–,8.2
O=C(/C=C/c1ccc(O)cc1)c1ccc(O[C@@H]2O[C@H](CO)[C@@H](O)[C@H](O)[C@H]2O)cc1O [Neoisoliquiritin],–,24.9
NCc1ccccc1O [o-Hydroxybenzylamine],–,9.2
COc1cc(-c2coc3cc4c(c(OC)c3c2=O)OCO4)cc(OC)c1OC [Irisflorentin],–,11.3
O=C1C[C@@](O)(C(=O)O)[C@@H](C(=O)O)O1 [(-)-Hydroxycitric acid lactone],–,7.8
C[C@@H]1CC[C@]2(C(=O)O[C@@H]3O[C@H](CO)[C@@H](O)[C@H](O)[C@H]3O)CC[C@]3(C)C(=CC[C@@H]4[C@@]5(C)C[C@@H](O)[C@H](O)[C@@](C)(CO)[C@@H]5CC[C@]43C)[C@@H]2[C@]1(C)O [Niga-ichigoside F1],–,20.4
C/C=C(/C)C(=O)O[C@H]1[C@@H](OC(=O)CC(C)C)c2c(ccc3ccc(=O)oc23)OC1(C)C [Praeruptorin E],–,43.4
